Screening data: PubChem, several laboratories
Autofluor counter = flagged as autofluorescent in microsphere protease counterscreen | fluorescence intensity (test concentration not listed) | 3.1% of 360,000 active | compound autofluorescence counterscreen, microsphere flow cytometry; stronger effect = higher value; in the data active means fluorescence intensity above about 16000; inconclusive means no clear call, values can overlap the other calls
BoNT-A LC inh2 = BoNT A light chain protease inhibition; multiplex microsphere protease substrate cleavage, flow cytometry; inhibition, % at 10 µM; 0.17% of 360,000 active; further: plate controls were buffer without enzyme for full effect and enzyme alone for no effect
BoNT F protease = inhibitors of Botulinum neurotoxin F light chain protease; inhibition, % at 10 µM; 0.22% of 360,000 active; Multiplex microsphere protease cleavage assay, flow cytometry; in the data active means inhibition above about 35%, passing the limit was not always enough; inconclusive means no clear call, values can overlap the other calls; further: plate controls were buffer without enzyme for full effect and enzyme alone for no effect
MazF activator = activators of E. coli MazEF toxin-antitoxin RNase | P0AE70 | activation, % at 20 µM | FAM/BHQ RNA-DNA oligo cleavage fluorescence, 5 h | 0.32% of 350,000 active; in the data active means activation above about 50%
Anthrax LF prot = anthrax lethal factor protease inhibition | P15917 | multiplex microsphere protease cleavage assay, LF | inhibition, % at 10 µM | 0.12% of 360,000 active; further: plate controls were buffer without enzyme for full effect and enzyme alone for no effect
Target sequence (P15917 whole entry, looked up): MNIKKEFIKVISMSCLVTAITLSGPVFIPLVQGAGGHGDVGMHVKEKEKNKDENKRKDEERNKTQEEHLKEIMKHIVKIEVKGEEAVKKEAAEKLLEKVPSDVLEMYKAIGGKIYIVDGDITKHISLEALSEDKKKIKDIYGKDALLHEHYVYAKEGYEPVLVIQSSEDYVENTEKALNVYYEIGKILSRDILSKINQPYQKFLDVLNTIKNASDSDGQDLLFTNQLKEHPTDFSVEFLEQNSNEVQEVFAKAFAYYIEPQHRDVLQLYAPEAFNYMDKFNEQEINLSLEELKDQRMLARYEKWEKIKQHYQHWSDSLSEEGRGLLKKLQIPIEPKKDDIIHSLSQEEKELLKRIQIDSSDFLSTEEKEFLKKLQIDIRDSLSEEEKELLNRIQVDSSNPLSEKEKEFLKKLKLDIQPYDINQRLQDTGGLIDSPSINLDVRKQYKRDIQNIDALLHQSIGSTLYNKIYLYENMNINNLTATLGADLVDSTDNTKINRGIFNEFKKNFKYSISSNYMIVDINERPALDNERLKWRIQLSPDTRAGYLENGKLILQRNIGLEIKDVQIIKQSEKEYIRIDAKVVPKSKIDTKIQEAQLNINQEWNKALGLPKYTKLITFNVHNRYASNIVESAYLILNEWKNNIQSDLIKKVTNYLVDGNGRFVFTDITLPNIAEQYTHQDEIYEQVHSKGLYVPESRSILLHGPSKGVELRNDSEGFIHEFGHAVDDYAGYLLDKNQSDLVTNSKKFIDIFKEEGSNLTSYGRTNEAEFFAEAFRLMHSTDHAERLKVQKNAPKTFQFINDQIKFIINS
* hit, by the source's call; ? = inconclusive; nt = not tested or not shown; ! = not active in a repeat. This is a sample that favours compounds with a hit; in the whole collection about 3.7% have one here. Unless noted, no stated cut-off is given here; in the data, active means inhibition above about 30%; inconclusive means no clear call, values can overlap the other calls; inactive means below that.

SMILES | Autofluor counter | BoNT-A LC inh2 | BoNT F protease | MazF activator | Anthrax LF prot
CC(C)NC(=S)N1CCN(Cc2ccc3c(c2)OCO3)CC1 | 4330 | -1 | -7 | 3 | -5
Cc1cc(C(=O)O)ccc1-c1ccc(/C=C2\NC(=O)N(Cc3ccccc3Cl)C2=O)o1 | 4188 | 0 | -3 | -13 | 4
CC(C)OC(=O)N(C)C[C@@H]1OCc2cnnn2CCCC(=O)N([C@@H](C)CO)C[C@@H]1C | 3665 | 0 | 2 | 0 | -4
COc1ccccc1NC(=O)CN1C(=O)C(C)Oc2ccccc21 (centres undefined) | 22685* | 0 | 1 | -6 | 2
CN1CCN(C(=O)c2cc3c(c(-c4cccc(C#CC(C)(C)O)c4)n2)[C@@H](CCO)N(S(=O)C(C)(C)C)C3)CC1 (some centres undefined) | 5610 | 0 | -12 | nt | 0
COc1ccc(Nc2nc(N3CCCCC3)nc(N3CCCCC3)n2)c(OC)c1 | 10251 | -1 | -2 | 0 | -5
COc1ccc(Cn2nnnc2C(c2cc3cc(C)cc(C)c3[nH]c2=O)N2CCOCC2)cc1 (centres undefined) | 11008 | 4 | -6 | 8 | 2
COc1ccc(C(=O)CCC(=O)O)c(C)c1 | 22646* | 1 | 1 | 0 | -4
Cc1ccc(S(=O)(=O)c2nc(S(=O)(=O)c3ccc(C)cc3)c(N3CCN(CCO)CC3)s2)cc1 | 4458 | 0 | 4 | -5 | -4
COc1cccc(OC)c1C(=O)NC(C)C12CC3CC(CC(C3)C1)C2 (centres undefined) | 3724 | 1 | 35* | -9 | 4
Cc1ccc2nsnc2c1NS(=O)(=O)c1c(C)ccc2nsnc12 | 22309* | -3 | -7 | 16 | 0
CCN(CC)c1ccc(/C=C2\CCC(/C=C(\C#N)C(=O)Nc3ccccc3F)=C2N2CCOCC2)cc1 | 3080 | 40* | -18 | 44 | 9
O=C(O)CC1S/C(=N/N=C/c2ccc(-c3ccccc3[N+](=O)[O-])o2)NC1=O (centres undefined) | 23815* | -1 | -3 | 12 | -1
COc1ccc(OCCCC(=O)OC(C)C(=O)Nc2cccc(C(C)=O)c2)cc1 (centres undefined) | 4932 | 1 | -3 | -2 | 17
CCCC(=O)Nc1c(-c2cccs2)c(=O)c2ccccc2n1C | 21477* | 2 | -1 | 2 | 0
CCN=c1scc(-c2ccco2)n1/N=C/c1ccc(OC)c(O)c1 | 24329* | ? | -4 | 4 | -2
COCCCn1c(SCC(=O)N2CCOCC2)nc2cc(Cl)ccc2c1=O | 3121 | 0 | -8 | 5 | -7
COc1ccc(CCNC(=O)c2ccc(=O)[nH]n2)cc1OC | 5644 | 0 | 3 | 1 | 5
CCOC(=O)CN1C(=O)C(C)(C)Oc2ccc(C(=O)Nc3ccccc3OC)cc21 | 20848* | -4 | -6 | 3 | -2
CC(C)(C)P(=O)(CO)c1ccccc1 (centres undefined) | 19072* | 3 | 2 | -5 | -3
CC(C)c1cc(C(=O)Nc2cccc(Cl)c2)no1 | 18450* | 14 | 14 | -2 | -12
NS(=O)(=O)c1ccc(CNC(=O)NC23CC4CC(CC(C4)C2)C3)cc1 | 17603* | ? | 11 | 3 | -16
O=CN1CCC(=O)N(Cc2ccccc2)c2ccccc21 | 24835* | ? | -6 | 0 | -2
CCOC(=O)c1c(CN2CCC(C)CC2)oc2ccc(OC)cc12 | 20393* | 0 | -1 | 5 | -2
Clc1cccc(-c2nc3c4ccccc4ccn3c2CC2CCCCC2)c1 | 5928 | 0 | 1 | nt | -10
SMILES | Autofluor counter | BoNT-A LC inh2 | BoNT F protease | MazF activator | Anthrax LF prot
COc1ccc(-n2c(SCC(=O)NC3CCCCC3)nc3ccsc3c2=O)cc1 | 21037* | ? | 0 | -2 | 0
CC1(C(=O)O)CCCN(C(=O)c2ccc3c(c2)C(C)(C)CCC3(C)C)C1 (centres undefined) | 3794 | 0 | 4 | nt | 2
Cc1ccc(C(C)NC(=O)/C(C#N)=C\c2c(C)[nH]c3ccccc23)cc1 (centres undefined) | 11242 | 0 | 5 | 11 | -4
Cc1ccc(N2CC(C(=O)Nc3ccc(S(=O)(=O)N4CCOCC4)cc3)CC2=O)cc1Cl (centres undefined) | 6107 | 6 | 6 | -14 | 4
O=C(N/N=C1\C(=O)c2cccc3cccc1c23)c1ccc(O)cc1 | 4427 | 0 | -1 | 8 | -2
CC(C)(C)NC(=O)CN(C(=O)Cn1nnc(-c2ccccc2F)n1)c1cccc2c1CCCC2 | 17013* | -1 | -2 | -2 | -1
FC(F)(F)c1ccc2c(c1)n(Cc1ccccc1)c1[n+]2CCCCC1 | 20850* | 7 | 17 | 1 | -2
O=C(Nc1ccc2c(c1)OCO2)c1noc2c1CCCC2 | 4531 | 2 | 8 | 11 | 1
CC1CN(C(=O)C2CC(=O)N(c3ccc(Cl)cc3)C2)CC(C)O1 (centres undefined) | 3608 | 1 | -4 | 0 | 6
O=C(OCc1nnc(-c2cccs2)o1)C1=NN(c2ccccc2)C(=O)CC1 | 6448 | -6 | ? | 0 | -2
COc1cc(F)ccc1-c1csc(C(O)c2ccc(F)c(F)c2)n1 (centres undefined) | 4043 | -1 | 0 | nt | -3
CCOC(=O)c1cc(-c2ccc(OC)cc2)nc2c1c(C)nn2CCC#N | 20850* | ? | -5 | -8 | -5
O=S(=O)(Cc1cc(Sc2ccc(Cl)cc2)nc(-c2ccccc2)n1)c1ccccc1 | 2320 | -1 | -9 | -7 | 0
O=C1C2C3C=CC(CC3)C2C(=O)N1c1ccc(Cl)cc1 (centres undefined) | nt | nt | nt | 7 | nt
COc1ccc(OCC(=O)N2CCN(C(=O)c3ccccc3)CC2)cc1 | 2863 | 0 | -14 | -12 | -1
COc1nc(N/N=C/c2ccccc2F)nc(N2CCCCC2)n1 | 22376* | 3 | 2 | 3 | 0
Cc1ncc([N+](=O)[O-])n1CC(=O)Nc1ccccc1Cl | 3769 | 0 | 1 | 8 | -3
C=CCn1c(SCc2ccc(C#N)cc2)nnc1-c1ccccc1 | 22580* | 0 | 0 | -3 | 2
Cc1cccc(NC(=O)Cn2c(=O)n3nc(CCn4nc(C)cc4C)nc3c3ccccc32)c1 | 21276* | 6 | 4 | 2 | -2
O=C(NC(=O)c1ccc(F)cc1)Nc1nc(-c2cccs2)cc(C(F)(F)F)n1 | 5800 | 0 | 6 | 94* | 2
COc1cc(/C=C2/C(=N)N3C(=NC2=O)SN=C3S(=O)(=O)C(C)C)ccc1OC(=O)c1ccco1 | nt | nt | nt | 45 | nt
Cc1c(C=NNC(=O)c2ccc(Br)cc2)c2ccccn2c1C(=O)c1ccncc1 | nt | nt | nt | 59* | nt
O=C(c1ccco1)n1c(=S)nc2ccccn21 | 22668* | 1 | 2 | 5 | 0
COc1cccc(-c2c(NC(=O)c3ccco3)n(-c3ccc(C)cc3)nc(C)c2=O)c1 | 16965* | -1 | -3 | -2 | -2
CC(=O)Nc1ccc(CN(C)c2c(C)nc3ccc(C(=O)NCCCn4ccnc4)cn23)cc1 | 3405 | 0 | -5 | nt | -4
SMILES | Autofluor counter | BoNT-A LC inh2 | BoNT F protease | MazF activator | Anthrax LF prot
COc1ccc(N2CCN(C(=O)CSc3nnc4c(C)cc5cc(C)ccc5n34)CC2)cc1 | 23987* | -1 | -4 | 15 | -1
COc1ccc(C(=O)N=C2SC3CS(=O)(=O)CC3N2Cc2ccc(F)cc2)cc1 (centres undefined) | 4253 | 1 | 1 | -1 | -2
COc1ccc(OC)c(-c2cc(C(=O)NCCCn3ccnc3)no2)c1 | 24152* | -3 | -4 | 5 | -7
O=C(NCC1CCCO1)C1CC(c2ccccc2Cl)=NO1 (centres undefined) | 21967* | 1 | 1 | 1 | 1
CN(c1ccccc1)C(c1ccc(F)cc1)c1nnnn1CC1CCCO1 (centres undefined) | 16681* | 0 | -2 | 9 | -1
Cn1c(CCNC(=O)c2cccs2)nnc1SCC(=O)N1CCN(c2ccccc2)CC1 | 23569* | ? | 1 | 5 | 0
